Hits are enriched below; roughly 11% of the tested compounds scored in any of these assays.
GoLoco inh red: inhibitors of human Gai1-RGS12 GoLoco interaction (red fluorophore) | P63096 | Gai1:RGS12 GoLoco peptide FP, rhodamine, 10 min | Potency, µM (highest dose often 61.6 µM), for the others: at the top dose activity, negative = inhibition, hits mostly inhibitors | 230,000 compounds, 0.44% hits | AID 880; active = well fitted inhibition curve with a large enough effect, not every such curve was filed as active; inactive = no such curve, though single readings can be large or run the other way; also: potency is read from the fitted curve at half-maximal effect; % is scaled to controls: 0 for no effect and ±100 for the full control effect; nearly all actives have a fitted effect of over 30% in size
PNC inhibitor: perinucleolar compartment assembly inhibition. AID 2417. 140,000 compounds, 3.1% hits. PC3M PTB-GFP, PNC prevalence imaging, 16 h; active compounds read low. activity change (PNC), negative = inhibition, % at 10 µM;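 active = readout at or below -70, meaning at least 70% loss of cells showing the perinucleolar compartment, a nuclear body marking cancer cells; inconclusive = readout between -30 and a set limit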;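 also: plate controls were DMSO wells for no effect and camptothecin positive control wells for full effect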
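Read-out is percentage of cells bearing a perinucleolar compartment, from automated 20x imaging of fixed, Hoechst-stained PC3M PTB-GFP cells. Cells were seeded 4 h, then exposed 16 h to compound (23 nl of library stock) in duplicate plates.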
HPGD inh: blocks human HPGD enzyme activity; P15428; purified HPGD, NADH fluorescence kinetic, PGE2 substrate; Potency, µM, for inactives: at the highest dose activity change, negative = inhibition, usual class: inhibitors; 150,000 compounds, 4.3% hits; also: potency is read from the fitted curve at half-maximal effect; % is scaled to controls: 0 for no effect and ±100 for the full control effect
Target sequence (P15428 whole entry, looked up): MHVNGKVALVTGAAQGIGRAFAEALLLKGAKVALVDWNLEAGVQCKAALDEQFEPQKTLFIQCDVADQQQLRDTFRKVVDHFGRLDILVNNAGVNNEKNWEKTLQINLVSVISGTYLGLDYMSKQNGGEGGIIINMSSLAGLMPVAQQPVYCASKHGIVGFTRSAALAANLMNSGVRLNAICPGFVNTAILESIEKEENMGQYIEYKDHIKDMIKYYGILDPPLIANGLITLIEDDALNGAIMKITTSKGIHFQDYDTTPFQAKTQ
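20 nM HPGD preincubated 15 min at room temperature with compound in 50 mM Tris-HCl pH 8, 0.01% Tween 20. Started with 1 mM NAD+ and 30 uM prostaglandin E2; NADH fluorescence (360/450 nm) read 5 times over 30-s intervals, last minus first.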
HttQ103 aggreg: mutant huntingtin aggregation inhibition; PC12 HttQ103-GFP aggregates, Acumen cytometry, 40 h; Potency, µM (series often up to 46.1 µM), inactives show at the highest dose activity change, negative = inhibition, usual class: inhibitors; 220,000 compounds, 1.1% hits; AID 1688; active = well fitted curve in the direction sought with a large enough effect; inconclusive = small, poorly fitted or top-dose-only effect, or another doubt; inactive = no such curve, though single readings can be large; an effect the other way counts as inactive or inconclusive; also: potency is read from the fitted curve at half-maximal effect; % is scaled to controls: 0 for no effect and ±100 for the full control effect; nearly all actives have a fitted effect of over 60% in size
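Compounds (qHTS titration) were added to PC12 cells expressing an ecdysone-driven HTT exon 1 Q103–GFP fusion after induction with 100 nM tebufenozide. Aggregate formation was measured as GFP objects in cell lysates.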
HTT cytoprotect: cytoprotection in Huntington HTT-Q103 PC12 cell model | PC12 HTT-Q103 induced, cytoprotection, ATP luminescence, 40 h | Potency, µM (doses to about 56.4 µM), for the others: cytoprotection (ATP increase), actives largely listed as activators | 230,000 compounds, 0.14% hits | AID 1471; active = well fitted curve in the direction sought with a large enough effect; inconclusive = small, poorly fitted or top-dose-only effect, or another doubt; inactive = no such curve, though single readings can be large; an effect the other way counts as inactive or inconclusive; also: potency is read from the fitted curve at half-maximal effect; % of control where 0% means no effect; nearly all actives have a fitted effect of over 45% in size
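Compounds added alongside 100 nM tebufenozide, which induces toxic Q103 huntingtin exon 1-GFP in stable PC12 cells; surviving cells quantified by luminescent ATP measurement. Medium: phenol red-free DMEM, 5% equine and 5% calf serum.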
ALDH1A1 block: inhibitors of human aldehyde dehydrogenase 1A1. Purified ALDH1A1, NADH fluorescence, propionaldehyde substrate. Potency, µM (highest dose often 75.3 µM), for the others: at the top dose activity, negative = inhibition, most hits filed as inhibitors. 220,000 compounds, 7.3% hits. AID 1030;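 also: potency is read from the fitted curve at half-maximal effect; plate controls were no enzyme wells and a reference inhibitor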
Target sequence (P00352 whole entry, looked up): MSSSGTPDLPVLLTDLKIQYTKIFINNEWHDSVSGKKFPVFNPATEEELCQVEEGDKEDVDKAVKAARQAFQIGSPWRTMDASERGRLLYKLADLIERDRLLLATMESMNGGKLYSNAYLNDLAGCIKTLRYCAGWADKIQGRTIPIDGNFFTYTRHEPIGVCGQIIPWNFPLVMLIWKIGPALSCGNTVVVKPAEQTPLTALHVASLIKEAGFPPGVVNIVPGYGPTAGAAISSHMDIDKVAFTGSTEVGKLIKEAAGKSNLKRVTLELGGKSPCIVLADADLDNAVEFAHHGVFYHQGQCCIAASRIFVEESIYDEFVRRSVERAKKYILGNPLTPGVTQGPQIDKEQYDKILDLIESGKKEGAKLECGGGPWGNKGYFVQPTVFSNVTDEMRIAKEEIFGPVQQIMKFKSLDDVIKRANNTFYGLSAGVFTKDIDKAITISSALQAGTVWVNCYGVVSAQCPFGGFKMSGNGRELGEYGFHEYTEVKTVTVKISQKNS
* marks the source's active call; other numbers are inactive results; ? = inconclusive; . = not tested or not shown; ! = not active in a repeat; [ ] = dose if it differs, or a comment. Unless noted, calls follow the shape of the dose curve; as a rule, active = well fitted inhibition curve with a large enough effect (not every such curve was filed as active); inconclusive = small, poorly fitted or top-dose-only effect, or another doubt; inactive = no such curve, though single readings can be large or run the other way.

SMILES	GoLoco inh red	PNC inhibitor	HPGD inh	HttQ103 aggreg	HTT cytoprotect	ALDH1A1 block
CS(=O)(=O)N1CCC2(CCCN(Cc3ccccc3)C2)CC1	11%	.	-5%	.	21%	12%
CC1CCc2c(sc(NC(=O)CN3CCN(C(=O)c4ccco4)CC3)c2C#N)C1 (stereo not given)	6%	-117*	-28%	-30%	-38%	?
O=C(O)CC[C@]1(C(=O)O)CCC(=O)c2ccccc21	-2%[14.2 µM]	.	1%	.	6%[10 µM]	0%[13.5 µM]
CCc1nnc(NC(=O)c2cccc(C(=O)Nc3nnc(CC)s3)n2)s1	3%	?	-8%	0.89µM*	-79%[0.074 µM]	?
CCOC(=O)c1oc2ccccc2c1CN1CCN(C(=O)c2ccccc2)CC1	-7%	-109*	0%	16%	-4%[10 µM]	20µM*
CCc1ccc(OCCOCC(O)CNC(C)CC)cc1 (stereo not given)	3%	?	0%	1%	11%[10 µM]	-1%
CC(C)(C)OC(=O)N[C@H](Cc1ccccc1)C(=O)N1CCC(C(=O)O)CC1	-4%	-83*	-12%	17%	1%	5%
N#Cc1c(-c2ccc(F)cc2)cc(-c2ccccc2)nc1SCC(=O)NCC(=O)O	0%	.	.	7%[9.22 µM]	7%[10 µM]	8.9µM*
Cc1cc(C)nc(/N=C2\NC(=O)CC(C(=O)O)N2c2ccc(C)c(C)c2)n1 (stereo not given)	14%	.	.	13%[9.22 µM]	6%[10 µM]	-2%
C=C(C)CNC(=S)N/N=C1\CCCCc2ccccc21	.	9	.	?	43%[10 µM]	?
O=C(NCc1ccc2c(c1)OCO2)c1ccc(N2CCCCCC2)c([N+](=O)[O-])c1	-6%	-6	14µM*	-7%	3%[10 µM]	10µM*
Cc1ccc(S(=O)(=O)c2nc(S(C)(=O)=O)sc2N(C)C)cc1	9%	?	-1%	7%	15%[10 µM]	-14%
COc1ccc(S(=O)(=O)Nc2nnc(C)s2)cc1	-4%	7	32µM*	-1%	-14%[10 µM]	?
CC(C)C[C@@H](CC(=O)N[C@H](CC(=O)N[C@@H]1CCCC[C@H]1C(=O)N[C@H](CC(=O)N[C@@H](CCC(=O)O)CC(=O)O)Cc1ccccc1)C(C)C)NC(=O)[C@@H]1CNCC[C@H]1N	-3%	.	-3%	.	-3%[1.9 µM]	-14%
O=C(O)CCCSc1ccccc1	5%[14.2 µM]	.	-11%	.	-6%[10 µM]	22%[13.5 µM]
CC1(C)CC(=O)C2=C(C1)N(N1CCOCC1)C(N)=C(C#N)C2c1cccs1 (stereo not given)	19%	-25	-11%	-9%	19%[10 µM]	9%
O=C(O)CCCNc1cc(N2CCC3(CC2)OCCO3)c2noc3c2c1C(=O)c1ccccc1-3	126%	-20	-30%	-4%	-41%	?
Oc1c(I)cc(Cl)c2cccnc12	-5%	?	-9%	10µM*	-235%	25µM*!
O=[N+]([O-])c1cc(Br)c(O)c(/C=N/Nc2nnnn2-c2cccc3ccccc23)c1	7%	-7	?	?	5%	18µM*
CN(C)c1ncc2nc(-c3cc(F)cc(F)c3)c(=O)n(C3CC3)c2n1	2%	.	.	.	-16%	?
COc1ccc2c(=O)cc(-c3ccc(O)cc3)oc2c1	4%	.	?	.	2%[1.9 µM]	?
CC1=NN(c2ccc(C)c(C)c2)C(=O)C1C(c1cccc(O)c1)C1C(=O)N(c2ccc(C)c(C)c2)N=C1C (stereo not given)	-3%	-30	10µM*	14%	-19%	0.71µM*
CC(C(=O)NCCC1=CCCCC1)N1C(=O)c2ccccc2C1=O (stereo not given)	-19%	27	-15%	5.6µM*	-61%[10 µM]	-15%
CN(C)c1ccc(C(=O)OCC(=O)NCCC2=CCCCC2)cc1	13%	.	.	13%	-18%	35µM*
O=C(NCc1ccccc1)c1ccc(OC2CSC2)cc1	-5%	?	-18%	0%	-20%[1.9 µM]	3%
SMILES	GoLoco inh red	PNC inhibitor	HPGD inh	HttQ103 aggreg	HTT cytoprotect	ALDH1A1 block
Cc1cc(NC(=S)NC(=O)c2ccccc2)ccc1-c1cc2ccccc2oc1=O	5%	-15	-5%	0%	-47%[10 µM]	8.9µM*
CCN1C(=O)C(CC(=O)Nc2ccc(OC)cc2)N(CCc2ccccc2F)C1=S (stereo not given)	6%	.	.	-3%[9.22 µM]	0%[10 µM]	.
CC1Cc2ccccc2N1C(=O)Cn1c(=O)oc2cc(S(=O)(=O)NC3CCCC3)ccc21 (stereo not given)	64%	?	13µM*	-12%	11%	8%
CCOC(=O)C1C(c2cc(OC)c(OC)c(OC)c2)NC(=S)NC1(O)C(F)(F)F (stereo not given)	-19%	?	32µM*	-11%	0%	?
O=C(NCc1ccccc1)C1=C[C@@H](c2coc3ccccc3c2=O)C[C@@H](OCc2ccc(CO)cc2)O1	30%	.	.	31%[9.22 µM]	-6%[10 µM]	7.9µM*
Cc1nnc(-c2ccccc2)c(=O)n1/N=C/c1c(O)ccc2ccccc12	28%	-26	-18%	3.2µM*	-51%	4%
COCCSc1nnc(NC(=O)Cc2ccccc2OC)s1	-2%	27	-16%	-1%	16%	22µM*
CC1CCN(C(=O)/C(=C/c2ccccc2Cl)c2ccccc2)CC1	7%	-28	11µM*	-31%	-9%	?
Cc1cc(O)c(Oc2cc(C)cc(O)c2O)c(O)c1	-12%	.	.	1%[9.22 µM]	-18%[10 µM]	8.9µM*
CC(CCC#N)[N+](=O)[O-] (stereo not given)	-7%	.	-2%	.	-7%	2%
CN(Cc1ccccc1)C(=O)CCSc1nc(-c2ccc3c(c2)OCO3)cc(C(F)(F)F)n1	5%	32	?	-28%	-22%[10 µM]	?
COc1ccc(CC(=O)OCCN(C)C)cc1	4%	7	-12%	18%[9.22 µM]	17%	18%
COc1ccc(OC)c(NC(=O)C2CCN(c3cc(-c4ccccc4)nc4ncnn34)CC2)c1	0%	6	-5%	11%	-65%	?
N=c1sccn1CC(=O)Nc1ccc(Cl)cc1[N+](=O)[O-]	-5%	.	.	3%[9.22 µM]	27%[10 µM]	28µM*
O=C(NOC(=O)c1ccccc1)c1ccccc1	4%	.	.	-2%[9.22 µM]	18%[10 µM]	20µM*
CCOC(=O)Cc1nnc(NC(=O)CSc2nncn2C)s1	2%	-4	-6%	-7%	-4%[10 µM]	0%
CC(=O)c1ccsc1B(O)O	-2%	.	-8%	.	-11%	3%
Cc1cccc(CNc2nc(-c3ccc(C(=O)N(C)C)cc3)nc3ccccc23)c1	0%	.	25µM*	.	-47%	-8%
COc1cc(OC)c(OC)cc1CN1CCN(Cc2cccn2C)CC1	-2%	?	-4%	25%	14%[10 µM]	?
O=C(Cn1cc([N+](=O)[O-])cn1)Nc1cccnc1	-1%	.	.	-5%	-1%	7%
Cc1nn(CC(=O)NCc2ccc(Cl)cc2)c(C)c1[N+](=O)[O-]	-19%	164	-20%	2%	17%[10 µM]	-4%
Cc1ccnc(SCc2cc(=O)c(OC(=O)c3ccc(Cl)c([N+](=O)[O-])c3)co2)n1	-14%	27	?	0%	.	7.5µM*
O=C(c1cccc(-n2cnnn2)c1)N1CCOCC1	3%	-15	0%	1%	-27%	11%

Screening results: PubChem, National Center for Advancing Translational Sciences (NCATS)
